# Laboratory results as given in PubChem BioAssay (NCI).
# Several values for one entry are separate records, joined by “and”; a condition that tells them apart may be missing. Equal entries are not always repeated. Compounds without any hit were thinned out: in the full panel of roughly 83,000, 20% have a hit.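 Cell lines were cultured in 96-well plates, exposed to a single compound concentration, and assessed for percent growth 48 hours later.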 Activity calls are given as the source filed them. Rule for the calls: active = growth percent below 10; inactive = the rest.
# Legend:
# Assay in all cases: NCI-60 one-dose screen, 48 h (100 = growth as untreated, 0 = no growth, -100 = all killed)
# Settings in all cases: 10 µM unless noted
# TK-10 renal = tested on: TK-10 renal
# EKVX NSCLC = tested on: EKVX NSCLC
# CAKI-1 renal = tested on: CAKI-1 renal
# SR leukemia = tested on: SR leukemia
# OVCAR-8 ovarian = tested on: OVCAR-8 ovarian
# OVCAR-4 ovarian = tested on: OVCAR-4 ovarian
# IGROV1 ovarian = tested on: IGROV1 ovarian
# SK-MEL-2 melanoma = tested on: SK-MEL-2 melanoma
# SN12C renal = tested on: SN12C renal
# UO-31 renal = tested on: UO-31 renal
# ACHN renal = tested on: ACHN renal
# A498 renal = tested on: A498 renal
# CCRF-CEM leukemia = tested on: CCRF-CEM leukemia
# RPMI-8226 leukemia = tested on: RPMI-8226 leukemia
# OVCAR-5 ovarian = tested on: OVCAR-5 ovarian
# SK-OV-3 ovarian = tested on: SK-OV-3 ovarian
# OVCAR-3 ovarian = tested on: OVCAR-3 ovarian
# HS 578T breast = tested on: HS 578T breast
# NCI/ADR-RES ovarian = tested on: NCI/ADR-RES ovarian
# MOLT-4 leukemia = tested on: MOLT-4 leukemia
smiles,measurement,setting,value
O=C(O)CCCC(=O)Nn1c(Cc2ccc(Cl)cc2)n[nH]c1=O,growth,TK-10 renal,85.5% [100 µM] (inactive) and 95% [100 µM] (inactive)
CCCCCC(O)(CCCCC)CCCCCCCCC1=C(O)c2ccccc2C(=O)C1=O,growth,TK-10 renal,0.969% [100 µM] (active) and -7.87% [100 µM] (active)
Cc1cc(S(=O)(=O)O)c(NC(=O)c2oc3cc(O)ccc3c(=O)c2C)cc1Cl,growth,TK-10 renal,90.8% [100 µM] (inactive) and 91.7% [100 µM] (inactive)
Cc1ccc(/C=N/Nc2ccccn2)s1,growth,TK-10 renal,147% [100 µM] (inactive) and 60.9% [100 µM] (inactive)
CCCCCCCCCCCCC/C=C/[C@H]1[C@@H](C(=O)OC)N1S(=O)c1ccc(C)cc1 (stereo partly specified),growth,TK-10 renal,107% [100 µM] (inactive) and 52.5% [100 µM] (inactive)
Nc1ccn(C2OC(CO)C(O)C2O)c(=O)n1 (stereo unspecified),growth,EKVX NSCLC,99.2% (inactive) [middle of 4 runs]
same,growth,CAKI-1 renal,26.9% (inactive) and 4.29% (active) and 95.4% (inactive)
same,growth,SR leukemia,14.8% (inactive)
same,growth,OVCAR-8 ovarian,40.1% (inactive) and 97.2% (inactive) and 101% (inactive)
same,growth,OVCAR-4 ovarian,99.9% (inactive) [middle of 4 runs]
same,growth,IGROV1 ovarian,50.9% (inactive) and 10.1% (inactive) and 106% (inactive)
COc1cc2c3cc1Oc1c(OC)c(OC)cc4c1C(Cc1ccc(O)c(c1)-c1cc(ccc1OC)CC3N(C)CC2)N(C)CC4 (stereo unspecified),growth,TK-10 renal,-41.8% [100 µM] (active) and -97% [100 µM] (active)
COc1ccc(NC(=S)Nc2ccccn2)cc1,growth,SK-MEL-2 melanoma,94.6% (inactive)
same,growth,SN12C renal,100% (inactive)
same,growth,UO-31 renal,93.7% (inactive)
same,growth,TK-10 renal,102% (inactive)
same,growth,ACHN renal,97.7% (inactive)
same,growth,CAKI-1 renal,89.3% (inactive)
same,growth,A498 renal,83% (inactive)
same,growth,CCRF-CEM leukemia,90.8% (inactive)
same,growth,SR leukemia,90.5% (inactive)
same,growth,RPMI-8226 leukemia,93% (inactive)
same,growth,OVCAR-5 ovarian,97.7% (inactive)
same,growth,OVCAR-4 ovarian,110% (inactive)
same,growth,SK-OV-3 ovarian,98% (inactive)
same,growth,OVCAR-3 ovarian,97% (inactive)
same,growth,HS 578T breast,101% (inactive)
same,growth,NCI/ADR-RES ovarian,99.8% (inactive)
Cc1ccc(S(=O)(=O)Nc2nc3ccccc3nc2Nc2ccc3nsnc3c2)cc1,growth,SK-MEL-2 melanoma,7.36% (active)
same,growth,SN12C renal,50.9% (inactive) and 34.8% (inactive)
same,growth,UO-31 renal,43.6% (inactive) and 22.3% (inactive)
same,growth,TK-10 renal,35.4% (inactive) and 53.3% (inactive)
same,growth,ACHN renal,54.5% (inactive) and 61% (inactive)
same,growth,A498 renal,56.7% (inactive) and 11.7% (inactive)
same,growth,CCRF-CEM leukemia,44.2% (inactive)
same,growth,MOLT-4 leukemia,35.3% (inactive) and 45.3% (inactive)
same,growth,SR leukemia,71.2% (inactive) and 76.1% (inactive)
same,growth,RPMI-8226 leukemia,27.5% (inactive)
same,growth,OVCAR-8 ovarian,43.4% (inactive) and 63.3% (inactive)
same,growth,OVCAR-4 ovarian,38.9% (inactive) and 30.7% (inactive)
same,growth,SK-OV-3 ovarian,30.1% (inactive) and 69.2% (inactive)
same,growth,IGROV1 ovarian,66.3% (inactive) and 41.9% (inactive)
same,growth,OVCAR-3 ovarian,47.8% (inactive) and 35.2% (inactive)
same,growth,HS 578T breast,11.4% (inactive)
same,growth,NCI/ADR-RES ovarian,62.8% (inactive) and 43.2% (inactive)
CN(C)c1ccc(/C=N/n2c(-c3ccccc3)nc3ccccc3c2=O)cc1,growth,TK-10 renal,101% [100 µM] (inactive) and 30.4% [100 µM] (inactive)
CC1CC(C(=O)OC2OC(COC3OC(CO)C(OC4OC(C)C(O)C(O)C4O)C(O)C3O)C(O)C(O)C2O)C2CCC3(C)C(=CCC4(C)C3CCC3C(C)(CO)C(O)C(O)CC34C)C2C1C (stereo unspecified),growth,TK-10 renal,-65.8% [100 µM] (active) and -100% [100 µM] (active)
O=C1c2c(O)cc(O)cc2OC(c2ccc(O)c(O)c2)C1O (stereo unspecified),growth,SK-MEL-2 melanoma,105% (inactive)
same,growth,SN12C renal,104% (inactive)
same,growth,TK-10 renal,104% (inactive)
same,growth,ACHN renal,105% (inactive)
same,growth,CAKI-1 renal,118% (inactive)
same,growth,A498 renal,107% (inactive)
same,growth,CCRF-CEM leukemia,97.7% (inactive)
same,growth,MOLT-4 leukemia,107% (inactive)
same,growth,SR leukemia,101% (inactive)
same,growth,RPMI-8226 leukemia,99.5% (inactive)
same,growth,OVCAR-8 ovarian,99.1% (inactive)
same,growth,OVCAR-5 ovarian,104% (inactive)
same,growth,OVCAR-4 ovarian,113% (inactive)
same,growth,SK-OV-3 ovarian,109% (inactive)
same,growth,IGROV1 ovarian,126% (inactive)
same,growth,OVCAR-3 ovarian,123% (inactive)
same,growth,HS 578T breast,109% (inactive)
COC(=O)C1=CO[C@@H](OC2OC(CO)C(O)C(O)C2O)[C@H]2[C@@H](C)[C@@H](O)[C@@H](O)[C@@H]12 (stereo partly specified),growth,TK-10 renal,102% [100 µM] (inactive) and 98% [100 µM] (inactive)
COc1ccccc1/C=N\N=C(N/N=C/c1ccccc1OC)N/N=C/c1ccccc1OC,growth,SK-MEL-2 melanoma,47.5% (inactive) and 31.8% (inactive)
same,growth,SN12C renal,77.2% (inactive) and 28.4% (inactive)
same,growth,UO-31 renal,50.4% (inactive) and -10.3% (active)
same,growth,TK-10 renal,110% (inactive) and 57.7% (inactive)
same,growth,ACHN renal,63.8% (inactive) and 40.6% (inactive)
same,growth,A498 renal,100% (inactive) and 72.2% (inactive)
same,growth,CCRF-CEM leukemia,39.9% (inactive) and 23.4% (inactive)
same,growth,MOLT-4 leukemia,31.1% (inactive) and 8.9% (active)
same,growth,SR leukemia,19.9% (inactive) and 19.6% (inactive)
same,growth,RPMI-8226 leukemia,26.7% (inactive) and -8.79% (active)
same,growth,OVCAR-8 ovarian,69% (inactive) and 23.3% (inactive)
same,growth,OVCAR-4 ovarian,29.2% (inactive)
same,growth,SK-OV-3 ovarian,73.7% (inactive) and 49.8% (inactive)
same,growth,IGROV1 ovarian,87.7% (inactive) and 26.3% (inactive)
same,growth,OVCAR-3 ovarian,-6.91% (active) and 19.3% (inactive)
same,growth,HS 578T breast,99.5% (inactive) and 33.8% (inactive)
same,growth,NCI/ADR-RES ovarian,45.4% (inactive) and 19.1% (inactive)
C[N+](C)(C)CN1C(=O)c2ccccc2C1=O,growth,SN12C renal,100% (inactive)
same,growth,UO-31 renal,97.3% (inactive)
same,growth,ACHN renal,102% (inactive)
same,growth,A498 renal,98.2% (inactive)
same,growth,CCRF-CEM leukemia,101% (inactive)
same,growth,MOLT-4 leukemia,94.2% (inactive)
same,growth,SR leukemia,83.8% (inactive)
same,growth,RPMI-8226 leukemia,106% (inactive)
same,growth,OVCAR-5 ovarian,105% (inactive)
same,growth,OVCAR-4 ovarian,101% (inactive)
same,growth,SK-OV-3 ovarian,98.1% (inactive)
same,growth,OVCAR-3 ovarian,109% (inactive)
same,growth,HS 578T breast,103% (inactive)
same,growth,NCI/ADR-RES ovarian,112% (inactive)
COc1cc(C(=O)N/N=C/c2ccc(N(C)C)cc2)cc(OC)c1OC,growth,EKVX NSCLC,75.7% (inactive)
same,growth,SN12C renal,41.3% (inactive)
same,growth,ACHN renal,45.1% (inactive)
same,growth,CAKI-1 renal,68.3% (inactive)
same,growth,A498 renal,-3.05% (active)
same,growth,CCRF-CEM leukemia,8.58% (active)
same,growth,MOLT-4 leukemia,-0.126% (active)
same,growth,SR leukemia,6.85% (active)
same,growth,RPMI-8226 leukemia,19.6% (inactive)
same,growth,OVCAR-8 ovarian,21.2% (inactive)
same,growth,OVCAR-5 ovarian,44.5% (inactive)
same,growth,OVCAR-4 ovarian,61.7% (inactive)
same,growth,SK-OV-3 ovarian,10.9% (inactive)
same,growth,OVCAR-3 ovarian,-11.7% (active)
same,growth,HS 578T breast,46.4% (inactive)
same,growth,NCI/ADR-RES ovarian,-40.1% (active)
OC(CSc1ccccc1)CN1CCN(c2cccc(Cl)c2)CC1 (stereo unspecified),growth,SK-MEL-2 melanoma,98.3% (inactive) and 100% (inactive)
same,growth,SN12C renal,94.3% (inactive) and 103% (inactive)
same,growth,UO-31 renal,76% (inactive) and 75% (inactive)
same,growth,TK-10 renal,101% (inactive) and 112% (inactive)
same,growth,ACHN renal,103% (inactive) and 101% (inactive)
same,growth,A498 renal,116% (inactive) and 89.9% (inactive)
same,growth,CCRF-CEM leukemia,92.5% (inactive) and 98.1% (inactive)
same,growth,MOLT-4 leukemia,76.1% (inactive) and 94.9% (inactive)
same,growth,SR leukemia,87.2% (inactive) and 102% (inactive)
same,growth,RPMI-8226 leukemia,92.9% (inactive) and 97.3% (inactive)
same,growth,OVCAR-8 ovarian,98.9% (inactive) and 101% (inactive)
same,growth,OVCAR-5 ovarian,105% (inactive) and 96.9% (inactive)
same,growth,OVCAR-4 ovarian,97.1% (inactive) and 107% (inactive)
same,growth,SK-OV-3 ovarian,105% (inactive) and 107% (inactive)
same,growth,IGROV1 ovarian,105% (inactive) and 122% (inactive)
same,growth,OVCAR-3 ovarian,120% (inactive) and 101% (inactive)
same,growth,HS 578T breast,118% (inactive) and 88.7% (inactive)
same,growth,NCI/ADR-RES ovarian,99.6% (inactive) and 88.7% (inactive)
O=C(Nc1cccc(-n2ccc3c(NC(=O)c4ccccc4)nccc32)c1)c1ccc(Cl)c(C(F)(F)F)c1,growth,SN12C renal,-40% (active) and 64.5% (inactive)
same,growth,UO-31 renal,7.05% (active) and 75.7% (inactive)
same,growth,TK-10 renal,93.1% (inactive)
same,growth,ACHN renal,13% (inactive) and 53.5% (inactive)
same,growth,CAKI-1 renal,-66.7% (active) and 42.8% (inactive)
same,growth,A498 renal,15.3% (inactive) and 75.5% (inactive)
same,growth,CCRF-CEM leukemia,-25.3% (active) and 40.3% (inactive)
same,growth,SR leukemia,-21.7% (active) and 4.99% (active)
same,growth,RPMI-8226 leukemia,-47.6% (active) and 32.3% (inactive)
same,growth,OVCAR-8 ovarian,44.6% (inactive)
same,growth,OVCAR-5 ovarian,16.2% (inactive) and 76.5% (inactive)
same,growth,OVCAR-4 ovarian,6.88% (active) and 70.1% (inactive)
same,growth,SK-OV-3 ovarian,11.8% (inactive) and 70.6% (inactive)
same,growth,IGROV1 ovarian,4.27% (active) and 56.4% (inactive)
same,growth,OVCAR-3 ovarian,-86.6% (active) and 51.6% (inactive)
same,growth,HS 578T breast,90.1% (inactive)
same,growth,NCI/ADR-RES ovarian,-33% (active) and 58.4% (inactive)
CC/C(Cl)=N\OC(=O)Nc1ccc(OC)cc1,growth,TK-10 renal,-100% [100 µM] (active)
NC(=O)NO,growth,SK-MEL-2 melanoma,110% (inactive) and 94.1% (inactive)
same,growth,SN12C renal,104% (inactive) and 71.5% (inactive)
same,growth,UO-31 renal,87.8% (inactive) and 48.8% (inactive)
same,growth,TK-10 renal,113% (inactive) and 85% (inactive)
same,growth,ACHN renal,96.9% (inactive) and 67.5% (inactive)
same,growth,CAKI-1 renal,83.9% (inactive) and 77.2% (inactive)
same,growth,A498 renal,104% (inactive) and -7.21% (active)
same,growth,CCRF-CEM leukemia,82.2% (inactive) and 68% (inactive)
same,growth,SR leukemia,54.6% (inactive)
same,growth,RPMI-8226 leukemia,98.8% (inactive) and 42.1% (inactive)
same,growth,OVCAR-8 ovarian,99.8% (inactive)
same,growth,OVCAR-5 ovarian,108% (inactive) and 45.8% (inactive)
same,growth,OVCAR-4 ovarian,105% (inactive) and 59.5% (inactive)
same,growth,SK-OV-3 ovarian,107% (inactive) and 56.4% (inactive)
same,growth,IGROV1 ovarian,104% (inactive) and 47% (inactive)
same,growth,OVCAR-3 ovarian,110% (inactive) and 70.1% (inactive)
same,growth,HS 578T breast,109% (inactive) and -24.6% (active)
same,growth,NCI/ADR-RES ovarian,99.4% (inactive) and 87.4% (inactive)
